From the antibiotic and cytotoxicity screens of Wong et al. (2023)
The campaign covered roughly 39,000 compounds. About 500 (1.3%) were called active. The full list was thinned out, with actives kept by preference.

test system: S. aureus RN4220; assay: growth inhibition call (relative growth <= 0.2); settings: 50 µM

| Structure (SMILES) | growth inhibition call |
| --- | --- |
| COc1cc(OC)cc(-c2ccc([C@H]3CC(=O)C[C@@H](c4ccccc4)C34C(=O)c3ccccc3C4=O)cc2)c1 | active |
| CC1COc2c(C3(N)CC3)c(F)cc3c(=O)c(C(=O)O)cn1c23.CS(=O)(=O)O (stereo unspecified) | inactive |
| C[C@@H]1CN([C@@H](C)CO)C(=O)c2cccc(NC(=O)c3ccc(-c4nccs4)cc3)c2O[C@@H]1CN(C)Cc1ccc(Cl)c(Cl)c1 | inactive |
| C[C@H](CO)N1C[C@H](C)[C@H](CN(C)C(=O)Nc2ccc(F)cc2)OCc2ccccc2-c2ccccc2C1=O | inactive |
| C[C@H]1CN([C@@H](C)CO)C(=O)CCCn2nncc2CO[C@@H]1CN(C)S(=O)(=O)c1ccc2c(c1)OCCCO2 | inactive |
| O=C(C[C@@H]1CC[C@@H]2[C@H](COC[C@H](O)CN2S(=O)(=O)c2ccccc2)O1)N1CCOCC1 | inactive |
| C[C@H](CO)N1C[C@H](C)[C@@H](CN(C)C(=O)Nc2cccc3ccccc23)Oc2c(NC(=O)Nc3ccc(C(F)(F)F)cc3)cccc2C1=O | active |
| O=C1CCOC1 | inactive |
| COc1cc(C(=O)NS(=O)(=O)c2ccccc2C)ccc1Cc1cn(C)c2ccc(NC(=O)OC3CCCC3)cc12 | active |
| CCN(CCCc1ccccc1)CCCc1ccccc1.O=C(O)CC(O)(CC(=O)O)C(=O)O | inactive |
| CN1CCN(CC(=O)N2c3ccccc3C(=O)Nc3cccnc32)CC1.Cl.Cl | inactive |
| Cc1noc(C)c1NC(=O)Nc1ccc2c(c1)CC(=O)N([C@H](C)CO)C[C@H](C)[C@H](CN(C)C(=O)Nc1ccc(C(F)(F)F)cc1)O2 | inactive |
| COCC(=O)N1CC[C@]2(CC1)CN([C@H](CO)c1c2c2ccc(cc2n1C)OC)C(=O)Cc1ccccc1 | inactive |
| Cc1noc(C)c1NC(=O)Nc1ccc2c(c1)C(=O)N([C@@H](C)CO)C[C@H](C)[C@H](CN(C)S(=O)(=O)c1ccccc1)O2 | inactive |
| O=C(CCCCCCC(=O)N/N=C/c1cc(I)cc(I)c1O)NO | inactive |
| COc1ccc(NC(=O)N(C)C[C@H]2OCCCC[C@H](C)Oc3ccc(NS(=O)(=O)c4ccc(C)cc4)cc3C(=O)N([C@@H](C)CO)C[C@@H]2C)cc1 | inactive |
| COc1cc(OC)cc(-c2ccc([C@H]3CC(=O)C[C@@H](c4ccccc4)C34C(=O)OC(C)(C)OC4=O)cc2)c1 | inactive |
| Cc1cccc(N2C[C@@H](CN)OC2=O)c1 | inactive |
| C[C@@H]1CN([C@H](C)CO)C(=O)c2cc(C#Cc3ccccc3F)cnc2O[C@H]1CN(C)S(=O)(=O)c1ccccc1 | inactive |
| CCCCCCC#C[Si](O[C@H](c1ccccc1)c1cn(Cc2cccc(Cl)c2)nn1)(C(C)C)C(C)C | inactive |

| Structure (SMILES) | growth inhibition call |
| --- | --- |
| CS(=O)(=O)N1C[C@@H]2OCC[C@@H]2[C@H](C(=O)NCc2cccnc2)C1 | inactive |
| Cl.Cl.N=C(NCCCCCCNC(=N)NC(=N)Nc1ccc(Cl)cc1)NC(=N)Nc1ccc(Cl)cc1 | active |
| C[C@H]1CN([C@@H](C)CO)C(=O)c2cccc(NS(=O)(=O)c3cn(C)cn3)c2O[C@@H]1CN(C)Cc1ccc(C(=O)Nc2ccccc2N)cc1 | inactive |
| CO[C@@H]1CN(C)C(=O)c2ccc(NC(=O)c3ccc(F)cc3)cc2OC[C@@H](C)N(C(=O)CN(C)C)C[C@@H]1C | inactive |
| C[C@@H]1CN([C@H](C)CO)C(=O)c2cc(NC(=O)Nc3ccc4c(c3)OCO4)ccc2O[C@@H]1CN(C)Cc1ccc(C(F)(F)F)cc1 | inactive |
| CC1(C)C(C(=O)O)N2C(=O)CC2S1(=O)=O (stereo unspecified) | inactive |
| CC(C)NC(=O)N(C)C[C@H]1Oc2ccc(NS(=O)(=O)c3ccc(F)cc3)cc2CC(=O)N([C@H](C)CO)C[C@H]1C | inactive |
| COCCOC(=O)N1C(=O)[C@@]2(c3cc(C#Cc4ccc(OC)cc4)ccc31)[C@H](C(=O)N1CCN(c3ncccn3)CC1)[C@H]1C(=O)O[C@H](c3ccccc3)[C@H](c3ccccc3)N1[C@@H]2c1ccc(OCCO)cc1 | inactive |
| O=C(C[C@@H]1CC[C@H]2[C@@H](COC[C@H](O)CN2C(=O)Nc2ccc(Cl)cc2)O1)NCCc1ccncc1 | inactive |
| CN1CC2(COC2)OCCS1(=O)=O | inactive |
| NC(=O)N1C(=O)[C@H]2[C@H](C1=O)[C@H]1C=C(CCCO)[C@@H]2[C@H](c2ccc(CN3CCCC3)cc2)N1Cc1sc2ccccc2c1Cl | inactive |
| COc1ccc(C[C@H](N)C(=O)N[C@H]2[C@@H](O)[C@@H](n3cnc4c(N(C)C)ncnc43)O[C@@H]2CO)cc1 | active |
| C[C@H]1CN([C@@H](C)CO)S(=O)(=O)c2ccc(C#Cc3ccccc3)cc2O[C@@H]1CN(C)C(=O)CN(C)C | inactive |
| CS(=O)(=O)N1CCn2cc(Cn3cncn3)nc2C1 | inactive |
| C[C@@H]1CCCCO[C@@H](CN(C)C(=O)Nc2ccc(F)cc2)[C@H](C)CN([C@@H](C)CO)C(=O)c2cc(NC(=O)CCC(F)(F)F)ccc2O1 | inactive |
| CC(C)NC(=O)N(C)C[C@H]1Oc2ccc(NC(=O)NC3CCCCC3)cc2C(=O)N([C@H](C)CO)C[C@@H]1C | inactive |
| C[C@@H](C[N+](C)(C)C)OC(N)=O | inactive |
| O=C(C[C@@H]1CC[C@H]2[C@@H](COC[C@@H](O)CN2C(=O)Nc2ccc(Cl)c(Cl)c2)O1)NCc1ccncc1 | active |
| C[C@@H]1CN([C@H](C)CO)C(=O)Cc2cc(NS(=O)(=O)c3cn(C)cn3)ccc2O[C@H]1CN(C)S(C)(=O)=O | inactive |
